Several values for one entry are separate records, joined by “and”; a condition that tells them apart may be missing. Identical values can stand only once. In all, about 5,500 compounds went through this assay and about 2,000 (36%) were called active. Roughly 18% stayed inconclusive and do not appear here. Cut-off read from the data, not from the text of the source: active = normalized growth mostly below about 0.91 (no sharp cut-off); inconclusive = no clear call, values can overlap the other calls; inactive = mostly above about 0.92. Some of the results follow.
Test: chemical genetic growth profiling, strain panel (AID 1159580);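 note: tested at 20 µM; growth read once vehicle control cultures reached saturation at 30 °C; 1 = growth at the plate median or of vehicle wells; lower values mean less growth of the strain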
Conditions: S. cerevisiae deletion strains, growth OD

Measured: normalized growth

CCN(CC)CCOc1ccc(/C(=C(\Cl)c2ccccc2)c2ccccc2)cc1
0.0542 (active) and 0.924 (inactive): locus YHR030C, strain SLT2, stronger effect = lower value
inactive: locus YHR079C, strain IRE1, stronger effect = lower value 0.945 | locus YIL125W, strain kgd1, stronger effect = lower value 0.983 | locus YJR066W, strain TOR1, stronger effect = lower value 0.982
active: locus YAL013W, strain DEP1, stronger effect = lower value 0.0553 | locus YAL021C, strain ccr4, stronger effect = lower value 0.064 | locus YAL026C, strain drs2, stronger effect = lower value 0.0617 | locus YAL030W, strain snc1, stronger effect = lower value 0.076 | locus YBL061C, strain skt5, stronger effect = lower value 0.0714 | locus YBR009C, strain hhf1, stronger effect = lower value 0.0875 | locus YBR021W, strain FUR4, stronger effect = lower value 0.089 | locus YBR023C, strain chs3, stronger effect = lower value 0.0792 | locus YBR171W, strain sec66, stronger effect = lower value 0.17 | locus YBR229C, strain ROT2, stronger effect = lower value 0.0488 | locus YBR231C, strain swc5, stronger effect = lower value 0.0847 | locus YBR279W, strain paf1, stronger effect = lower value 0.265 | locus YCL011C, strain gbp2, stronger effect = lower value 0.0699 | locus YCL016C, strain dcc1, stronger effect = lower value 0.203 | locus YCL029C, strain bik1, stronger effect = lower value 0.0627 | locus YCL069W, strain vba3, stronger effect = lower value 0.11 | locus YCR088W, strain abp1, stronger effect = lower value 0.107 | locus YDL005C, strain med2, stronger effect = lower value 0.11 | locus YDL035C, strain GPR1, stronger effect = lower value 0.0517 | locus YDL040C, strain nat1, stronger effect = lower value 0.479 | locus YDL074C, strain BRE1, stronger effect = lower value 0.0809 | locus YDL101C, strain DUN1, stronger effect = lower value 0.0611 | locus YDL185W, strain tfp1, stronger effect = lower value 0.124 | locus YDL192W, strain arf1, stronger effect = lower value 0.0614 | locus YDR001C, strain nth1, stronger effect = lower value 0.216 | locus YDR069C, strain doa4, stronger effect = lower value 0.0706 | locus YDR101C, strain arx1, stronger effect = lower value 0.0624 | locus YDR137W, strain rgp1, stronger effect = lower value 1.41 [resistant] | locus YDR159W, strain sac3, stronger effect = lower value 0.105 | locus YDR162C, strain NBP2, stronger effect = lower value 0.0484 | locus YDR195W, strain ref2 0.235 | locus YDR297W, strain sur2, stronger effect = lower value 0.0942 | locus YDR318W, strain mcm21, stronger effect = lower value 0.0641 | locus YDR334W, strain swr1, stronger effect = lower value 0.0931 | locus YDR335W, strain msn5, stronger effect = lower value 0.093 | locus YDR388W, stronger effect = lower value 0.055 | locus YDR392W, strain spt3, stronger effect = lower value 0.0803 | locus YDR502C, strain sam2, stronger effect = lower value 0.0655 | locus YEL003W, strain gim4, stronger effect = lower value 0.133 | locus YEL037C, strain rad23, stronger effect = lower value 0.099 | locus YEL061C, strain CIN8 (second series), stronger effect = lower value 0.3 | locus YEL061C, strain CIN8, stronger effect = lower value 0.0516 | locus YER015W, strain faa2, stronger effect = lower value 0.143 | locus YER016W, strain bim1, stronger effect = lower value 0.218 | locus YER110C, stronger effect = lower value 0.0804 | locus YER111C, strain swi4, stronger effect = lower value 0.529 | locus YER155C, strain BEM2 (second series), stronger effect = lower value 0.851 | locus YER155C, strain BEM2, stronger effect = lower value 0.0653 | locus YER167W, strain BCK2, stronger effect = lower value 0.0512 | locus YFR010W, strain ubp6, stronger effect = lower value 0.0804 | locus YGL078C, strain dbp3, stronger effect = lower value 0.919 | locus YGL086W, strain mad1, stronger effect = lower value 0.0596 | locus YGL167C, strain pmr1, stronger effect = lower value 0.244 | locus YGL173C, strain kem1, stronger effect = lower value 0.497 | locus YGL227W, strain vid30, stronger effect = lower value 0.144 | locus YGL240W, strain doc1, stronger effect = lower value 0.228 | locus YGL248W, strain PDE1, stronger effect = lower value 0.0492 | locus YGL253W, strain hxk2, stronger effect = lower value 0.0662 | locus YGR135W, strain pre9, stronger effect = lower value 0.069 | locus YGR252W, strain gcn5, stronger effect = lower value 0.178 | locus YHR013C, strain ard1, stronger effect = lower value 0.134 | locus YHR027C, strain rpn1, stronger effect = lower value 0.109 | locus YHR079C, strain IRE1 (second series), stronger effect = lower value 0.0584 | locus YHR094C, strain hxt1, stronger effect = lower value 0.0617 | locus YHR129C, strain ARP1, stronger effect = lower value 0.0567 | locus YHR142W, strain chs7, stronger effect = lower value 0.08 | locus YHR200W, strain rpn10, stronger effect = lower value 0.0639 | locus YIL066C, strain RNR3, stronger effect = lower value 0.0508 | locus YIL073C, strain SPO22, stronger effect = lower value 0.106 | locus YIR030C, strain dcg1, stronger effect = lower value 0.0601 | locus YJL092W, strain hpr5, stronger effect = lower value 0.193 | locus YJL095W, strain BCK1 (second series), stronger effect = lower value 0.0616 | locus YJL115W, strain asf1, stronger effect = lower value 0.262 | locus YJL129C, strain trk1, stronger effect = lower value 0.158 | locus YJL134W, strain LCB3, stronger effect = lower value 0.0524 | locus YJL154C, strain vps35, stronger effect = lower value 0.095 | locus YJL164C, strain tpk1, stronger effect = lower value 0.0775 | locus YJL166W, strain qcr8, stronger effect = lower value 0.0887 | locus YJL168C, strain set2, stronger effect = lower value 0.0577 | locus YJL187C, strain SWE1 (second series), stronger effect = lower value 0.0519 | locus YJR043C, strain POL32, stronger effect = lower value 0.064
0.0616 (active) and 0.946 (inactive): locus YJL095W, strain BCK1, stronger effect = lower value
